Structures can show the parent of a compound that is named as a salt. Values without a mark were called inactive.
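Note: High-content confocal imaging of branched-DNA amplified FISH in 384-well plates, Hoechst-defined nuclei, score is well value minus plate DMSO median over DMSO robust SD, four wells per compound.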

In the experiment the test system is HeLa. In words: MALAT1 nuclear FISH intensity, robust Z-score vs DMSO; higher = more nuclear MALAT1 lncRNA, active = -3 or less. The conditions noted are these: 10 µM; 6 h.
Regarding `NC(=S)NCCC[C@H](N)C(=O)O` [Thiocitrulline [L-Thiocitrulline]], the “MALAT1 nuclear FISH intensity” value is -2.41. For the molecule `CCCCc1oc2ccccc2c1C(=O)c1cc(I)c(OCCN(CC)CC)c(I)c1`, the “MALAT1 nuclear FISH intensity” value is -0.306. With `COc1cc([C@@H]2c3cc4c(cc3[C@@H](O[C@@H]3O[C@@H]5CO[C@@H](C)O[C@H]5[C@H](O)[C@H]3O)[C@H]3COC(=O)[C@H]23)OCO4)cc(OC)c1O` [Etoposide], the “MALAT1 nuclear FISH intensity” value is 0.192. `O=c1c(O)c(-c2ccc(O)c(O)c2)oc2cc(O)cc(O)c12`: the “MALAT1 nuclear FISH intensity” value was -0.883. As to `Cc1cccc(Nc2nc(-c3ccncc3)cs2)c1`, the “MALAT1 nuclear FISH intensity” value was -0.461. For the molecule `COc1cc2nc(N3CCN(C(=O)C4CCCO4)CC3)nc(N)c2cc1OC` (stereo unspecified), the “MALAT1 nuclear FISH intensity” value was -0.488. For the molecule `COc1ccccc1Oc1c(NS(=O)(=O)c2ccc(C(C)(C)C)cc2)nc(-c2ncccn2)nc1OCCO` [Bosentan], the “MALAT1 nuclear FISH intensity” value is -0.492.

As for `CO/N=C(\C(=O)N[C@@H]1C(=O)N2C(C(=O)OC(C)OC(C)=O)=C(COC(N)=O)CS[C@H]12)c1ccco1` (stereo partly specified) [Cefuroxime Axetil], the “MALAT1 nuclear FISH intensity” value was 0.223. As to `C[C@H](CCC(=O)O)[C@H]1CC[C@H]2[C@@H]3[C@H](O)C[C@@H]4C[C@H](O)CC[C@]4(C)[C@H]3CC[C@]12C` [Chenodiol (Chenodeoxycholic Acid)], the “MALAT1 nuclear FISH intensity” value is 0.231. As to `CCCCCCCCCCCCCC(=O)N[C@H](C)[C@@H](O)c1ccccc1` [D-erythro-MAPP], the “MALAT1 nuclear FISH intensity” value was 0.232. On to `CCCc1cc(=O)[nH]c(=S)[nH]1` [Propylthiouracil], for which the “MALAT1 nuclear FISH intensity” value is -0.217.

For the molecule `CC(Oc1ccc(O)cc1)(P(=O)(O)O)P(=O)(O)O`, the “MALAT1 nuclear FISH intensity” value was -1.23. With `COC(=O)Nc1nc2cc(C(=O)c3ccccc3)ccc2[nH]1` [Mebendazole], the “MALAT1 nuclear FISH intensity” value is -1.33.

`CCN(CC)CCOc1ccc(C(=C(Cl)c2ccccc2)c2ccccc2)cc1` [Clomiphene Citrate]: the “MALAT1 nuclear FISH intensity” value is 1.82.

As for `CC(C)NCC(O)COc1ccc(CC(N)=O)cc1` (stereo unspecified), the “MALAT1 nuclear FISH intensity” value is -0.232. As to `COc1cc2nc(N3CCN(C(=O)c4ccco4)CC3)nc(N)c2cc1OC` [Prazocin], the “MALAT1 nuclear FISH intensity” value is -0.261. With `O=c1oc(Cl)c(Cl)c2ccccc12` [3,4-dichloroisocoumarin], the “MALAT1 nuclear FISH intensity” value was -0.365.

`CCN(CC)C(=O)/C(C#N)=C/c1cc(O)c(O)c([N+](=O)[O-])c1` [Entacapone]: the “MALAT1 nuclear FISH intensity” value is 0.0508. Turning to `O=C(/C=C/c1ccc(/C=C/C(=O)Nc2ccc(C3=NCCN3)cc2)cc1)Nc1ccc(C2=NCCN2)cc1` [GW4869 hydrate], the “MALAT1 nuclear FISH intensity” value is -1.01.

As to `Nc1ncnc2c1ncn2[C@@H]1O[C@H](CO)[C@@H](O)[C@H]1O` [Adenosine], the “MALAT1 nuclear FISH intensity” value is -0.281. Consider `O=C(O)C(S)=Cc1c[nH]c2ccc(F)cc12`, for which the “MALAT1 nuclear FISH intensity” value is 0.716.

The record behind these values is the supplement of paper PMC9844399.
